Several values for one entry are separate records, joined by “and”; a condition that tells them apart may be missing. Equal entries are not always repeated. Inconclusive results are not listed. Some structures have more than one record in an assay (separate samples or runs), and their calls can disagree. Activity calls are given as the source filed them. Rule for the calls: active = hit-call score of the fitted dose curve at least 0.9, where 1 is the maximum; inconclusive = response in the unintended direction; inactive = score below 0.9.

The term AC50 denotes the concentration giving half of the maximal activity seen.

Experiment [1] addresses zebrafish Thyroid Hormone Receptor beta (TRb), thrb (gene 30607) (UniProt Q9PVE4). The experiment can be described thus: ATG_zfTRb_XSP1: Attagene TRANS-FACTORIAL Multi-Species (XSP1) HepG2 Assay for zebrafish Thyroid Hormone Receptor beta (TRb) (AID 2283809). Put shortly: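 HepG2 cells transiently transfected with multiplexed GAL4-UAS reporter units expressing chimeric zebrafish TRb–Gal4. Dosed 24 h with 3 nM 6-alpha-fluorotestosterone present; reporter mRNA measured by RT-PCR, HpaI digestion and capillary electrophoresis; gain of signal versus DMSO.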

Experiment [2] in a line: ATG_XTT_Cytotoxicity_XSP1: Cytotoxicity Assessment in the Attagene TRANS-FACTORIAL Multi-Species (XSP1) HepG2 Assay (AID 2283810). Put shortly: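 XTT viability readout taken at 24 hours post-dosing in HepG2 liver cells co-treated with 3 nM 6-alpha-fluorotestosterone. Signal loss relative to DMSO controls reflects cytotoxicity.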
A short description of experiment [3]: ATG_M_06_XSP2: Attagene TRANS-FACTORIAL Multi-Species (XSP2) HepG2 Assay for M06 Transcription Factor (Internal Marker) (AID 2283811).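 Note: hits are increases in signal above the DMSO baseline.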 Put shortly:
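Readout: fluorescent reporter-mRNA peaks by capillary electrophoresis after RT-PCR and HpaI digest, scored upward relative to DMSO. Transfected HepG2, 24 h chemical exposure, with 3 nM 6-alpha-fluorotestosterone and 1.5 nM norgestrel added.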

The test system of experiment [4] is turtle Estrogen Receptor (ERa), gene 101933533. The experiment can be described thus: ATG_trERa_XSP2: Attagene TRANS-FACTORIAL Multi-Species (XSP2) HepG2 Assay for turtle Estrogen Receptor (ERa) (AID 2283812).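 Note: actives raise reporter signal above DMSO so AC50 reflects agonist activity.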 Put shortly:
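Readout is reporter mRNA quantified by RT-PCR with capillary electrophoresis after 24 h compound exposure, increase relative to DMSO. Uses transiently transfected human HepG2 liver cells carrying a chimeric turtle ERa-Gal4 receptor driving GAL4-UAS reporters.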

Experiment [5] concerns the target Estrogen receptor beta (Homo sapiens) (UniProt Q92731). As to the kind of experiment: ATG_hERb_XSP2: Attagene TRANS-FACTORIAL Multi-Species (XSP2) HepG2 Assay for human Estrogen Receptor (ERb) (AID 2283813).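 Note: actives raise reporter mRNA above DMSO so AC50 reflects agonist induction.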 Put shortly: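 Transient TRANS reporter system in HepG2: after 24 h of chemical, RNA is reverse-transcribed, reporter cDNA amplified, FAM-labelled and sized by capillary electrophoresis. Induction of the human ERb-Gal4 reporter is measured relative to DMSO.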

The target in experiment [6] is zebrafish Estrogen Receptor (ER1), esr1 (gene 259252) (UniProt P57717). As to the kind of experiment: ATG_zfER1_XSP2: Attagene TRANS-FACTORIAL Multi-Species (XSP2) HepG2 Assay for zebrafish Estrogen Receptor (ER1) (AID 2283816). The method, boiled down:
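After 24 h compound exposure, RNA from transfected HepG2 cells was reverse-transcribed and reporter transcripts resolved by capillary electrophoresis. The TRANS format reads exogenous zebrafish ER1-Gal4 chimera activity on GAL4-UAS elements; gain of signal against DMSO.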

In experiment [7] the target is chicken Estrogen Receptor (ERa), ESR1 (gene 396099) (UniProt P06212). As to the kind of experiment: ATG_chERa_XSP2: Attagene TRANS-FACTORIAL Multi-Species (XSP2) HepG2 Assay for chicken Estrogen Receptor (ERa) (AID 2283817).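 Note: actives raise reporter signal above DMSO so AC50 reflects ER activation.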 Put shortly: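 Readout: fluorescent reporter-transcript fragments resolved by capillary electrophoresis after RT-PCR and HpaI cut. Chicken ERa-Gal4 fusion in transiently transfected HepG2, dosed for 24 h; activity taken as increase over DMSO baseline.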
chicken Estrogen Receptor (ERa), ESR1 (gene 396099), sequence (P06212 whole entry, looked up, the tested form may be a part): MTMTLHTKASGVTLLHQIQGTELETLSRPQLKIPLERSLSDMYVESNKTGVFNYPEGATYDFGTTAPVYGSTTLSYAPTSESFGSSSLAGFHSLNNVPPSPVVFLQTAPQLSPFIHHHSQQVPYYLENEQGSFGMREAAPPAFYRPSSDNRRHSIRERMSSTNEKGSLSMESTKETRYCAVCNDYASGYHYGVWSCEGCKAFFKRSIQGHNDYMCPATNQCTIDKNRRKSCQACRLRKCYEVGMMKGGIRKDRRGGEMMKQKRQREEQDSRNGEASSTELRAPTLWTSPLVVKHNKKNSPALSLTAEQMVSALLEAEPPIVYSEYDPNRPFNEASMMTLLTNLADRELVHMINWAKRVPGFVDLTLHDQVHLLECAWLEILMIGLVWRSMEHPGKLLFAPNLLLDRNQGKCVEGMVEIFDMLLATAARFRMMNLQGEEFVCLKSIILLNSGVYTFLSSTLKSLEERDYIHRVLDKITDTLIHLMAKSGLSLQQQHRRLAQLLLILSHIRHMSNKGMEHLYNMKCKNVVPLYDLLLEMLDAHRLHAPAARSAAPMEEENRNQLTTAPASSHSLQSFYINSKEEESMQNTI

Experiment [8] deals with zebrafish Estrogen Receptor (ER2a), gene 317734. As to the kind of experiment: ATG_zfER2a_XSP2: Attagene TRANS-FACTORIAL Multi-Species (XSP2) HepG2 Assay for zebrafish Estrogen Receptor (ER2a) (AID 2283818).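 Note: hits raise reporter mRNA so AC50 reflects activation of zebrafish ER2a.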 As for the experimental part: ATG_XSP2_multi-species_TRANS is a cell-based, multiplexed assay created by modifying the existing Attagene TRANS-FACTORIAL system to include a panel of nuclear receptors from some or all the following species: human (Homo sapiens), mouse (Mus musculus), frog (Xenopus laevis), zebrafish (Danio rerio), chicken (Gallus gallus), and turtle (Chrysemys picta). The ECOTOX-FACTORIAL format uses HepG2, a human liver cell line, with measurements taken at 24 hours after chemical dosing in a 24-well plate. Xsp2 included 3 nM 6-alpha-fluorotestosterone and 1.5 nM norgestrel to stimulate the androgen receptor.ATG_zfER2a_XSP2 is one of 29 assay components measured or calculated from the ATG_XSP2_multi-species_TRANS assay. It is designed to make measurements of mRNA induction, a form of inducible reporter, as detected with fluorescence intensity signals by Reverse transcription polymerase chain reaction (RT-PCR) and Capillary electrophoresis technology.The assay endpoint ATG_zfER2a_XSP2 was analyzed in the positive analysis fitting direction relative to DMSO as the negative control and baseline of activity. Using a type of inducible reporter, measures of mRNA for gain-of-signal activity can be used to understand the reporter gene at the transcription factor-level as they relate to the gene ER. Furthermore, this assay endpoint can be referred to as a primary readout, because this assay has produced multiple assay endpoints where this one serves a reporter gene function. To generalize the intended target to other relatable targets, this assay endpoint is annotated to the nuclear receptor intended target family, where the subfamily is steroidal.
Human liver HepG2 cells are transiently transfected with multiple reporter transcription units (MRTUs) in 6-well plates using FuGene 6 reagent (Roche; 3 ml FuGene/1 mg DNA). The MRTU constructs are regulated by a cis-regulating element (promoter). […] A major difference between the CIS and TRANS system is that in CIS activities of endogenous TFs are measured, whereas the TRANS assay evaluates changes in activities of exogenous, chimeric NR-Gal4 proteins. […] At the end of 24 hour incubation, total RNA was isolated using TriZol reagent (Invitrogen). The isolated RNA is then reverse-transcribed using oligo(dT) primer and Mo-MLV reverse transcriptase (Invitrogen) with DNAse I (Ambion) treatment for 30 min. The one-tenth of the produced cDNA was amplified by PCR using Taq DNA polymerase (Invitrogen) and two reporter sequence-specific primers. The PCR products were fluorescently labeled by primer extension with 6-arboxyfluorescein (6-FAM) 5'-labeled reporter sequence-specific primer (2 min at 95 C, 20 s at 68 C and 10 min at 72 C) and these products were digested with 5U of HpaI (New England Biolabs) for 2h at 37 C. The fragments were purified using Qiaquick PCR columns (Qiagen), analyzed on an ABI 3130xL genetic analyzer (Applied Biosystems) with peak positions identified by using a set of X-rhodamine (ROX)-labeled MapMarker1000 molecular weight standards (BioVentures). The raw capillary electrophoresis data was processed using Attagraph software (Attagene).

The target of experiment [9] is GAL4 Transcription Factor (Internal Marker), GAL4 (gene 855828) (UniProt P04386). As to the kind of experiment: ATG_GAL4_XSP2: Attagene TRANS-FACTORIAL Multi-Species (XSP2) HepG2 Assay for GAL4 Transcription Factor (Internal Marker) (AID 2283814).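 Note: GAL4 reporter mRNA background control in MRTU transfected cells not a receptor target.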 The method, boiled down: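 Background-control readout: gain-of-signal fitted against DMSO. After 24 h exposure of transfected HepG2 (MRTU, GAL4-UAS reporters; 3 nM 6-alpha-fluorotestosterone, 1.5 nM norgestrel present), transcripts quantified by RT-PCR and capillary electrophoresis fluorescence.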
GAL4 Transcription Factor (Internal Marker), GAL4 (gene 855828), sequence (P04386 whole entry, looked up, the tested form may be a part): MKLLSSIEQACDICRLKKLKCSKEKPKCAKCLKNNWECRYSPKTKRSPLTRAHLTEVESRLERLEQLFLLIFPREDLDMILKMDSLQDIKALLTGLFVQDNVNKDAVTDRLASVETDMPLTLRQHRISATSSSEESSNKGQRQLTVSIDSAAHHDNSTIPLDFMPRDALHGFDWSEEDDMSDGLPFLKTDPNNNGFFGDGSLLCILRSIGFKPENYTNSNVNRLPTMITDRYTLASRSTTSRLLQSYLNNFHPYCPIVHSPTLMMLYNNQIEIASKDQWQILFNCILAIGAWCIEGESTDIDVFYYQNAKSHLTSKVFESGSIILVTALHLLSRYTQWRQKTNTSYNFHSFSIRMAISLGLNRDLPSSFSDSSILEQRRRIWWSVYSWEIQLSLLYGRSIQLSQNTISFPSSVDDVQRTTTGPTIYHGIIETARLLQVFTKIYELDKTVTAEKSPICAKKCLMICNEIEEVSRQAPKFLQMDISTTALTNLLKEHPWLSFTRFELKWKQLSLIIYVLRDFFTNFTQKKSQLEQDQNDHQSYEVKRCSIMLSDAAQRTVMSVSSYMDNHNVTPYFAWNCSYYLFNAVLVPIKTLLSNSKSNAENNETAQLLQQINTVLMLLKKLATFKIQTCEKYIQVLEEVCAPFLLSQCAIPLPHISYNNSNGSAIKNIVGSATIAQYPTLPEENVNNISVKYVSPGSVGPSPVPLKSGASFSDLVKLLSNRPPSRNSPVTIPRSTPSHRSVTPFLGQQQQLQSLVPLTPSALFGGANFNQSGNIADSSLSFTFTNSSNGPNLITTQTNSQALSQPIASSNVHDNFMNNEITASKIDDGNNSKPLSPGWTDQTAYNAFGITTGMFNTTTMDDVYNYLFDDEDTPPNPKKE

Experiment [10] deals with turtle Androgen Receptor (AR), gene 101947425. The experiment can be described thus: ATG_trAR_XSP2: Attagene TRANS-FACTORIAL Multi-Species (XSP2) HepG2 Assay for turtle Androgen Receptor (AR) (AID 2283815).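 For AC50: reporter mRNA from a Gal4 chimera of turtle AR measured by RT-PCR; potency for gain of reporter signal meaning activation above DMSO baseline.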 The method, boiled down:
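Reporter transcripts were quantified via RT-PCR and capillary electrophoresis and fitted upward against DMSO. Transiently transfected human HepG2 cells carrying NR-Gal4 chimeras were exposed 24 h, with 3 nM 6-alpha-fluorotestosterone plus 1.5 nM norgestrel added.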

zebrafish Estrogen Receptor (ER1), esr1 (gene 259252), sequence (P57717 whole entry, looked up, the tested form may be a part): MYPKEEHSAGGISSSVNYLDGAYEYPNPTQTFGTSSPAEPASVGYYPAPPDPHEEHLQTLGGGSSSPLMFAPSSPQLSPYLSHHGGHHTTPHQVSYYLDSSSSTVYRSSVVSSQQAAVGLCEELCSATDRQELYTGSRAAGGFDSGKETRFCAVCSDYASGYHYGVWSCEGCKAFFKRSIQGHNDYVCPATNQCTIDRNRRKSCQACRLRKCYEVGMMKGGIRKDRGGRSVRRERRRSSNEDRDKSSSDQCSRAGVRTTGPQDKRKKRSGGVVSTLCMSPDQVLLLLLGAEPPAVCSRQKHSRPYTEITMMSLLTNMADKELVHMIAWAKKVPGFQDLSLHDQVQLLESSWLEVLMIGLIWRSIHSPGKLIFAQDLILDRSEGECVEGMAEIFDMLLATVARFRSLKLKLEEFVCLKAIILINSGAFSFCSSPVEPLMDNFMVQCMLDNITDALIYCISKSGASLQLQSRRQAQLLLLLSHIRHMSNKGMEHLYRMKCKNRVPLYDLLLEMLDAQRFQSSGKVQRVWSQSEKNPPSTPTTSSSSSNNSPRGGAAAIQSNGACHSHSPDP
Estrogen receptor beta (Homo sapiens), sequence (Q92731 whole entry, looked up, the tested form may be a part): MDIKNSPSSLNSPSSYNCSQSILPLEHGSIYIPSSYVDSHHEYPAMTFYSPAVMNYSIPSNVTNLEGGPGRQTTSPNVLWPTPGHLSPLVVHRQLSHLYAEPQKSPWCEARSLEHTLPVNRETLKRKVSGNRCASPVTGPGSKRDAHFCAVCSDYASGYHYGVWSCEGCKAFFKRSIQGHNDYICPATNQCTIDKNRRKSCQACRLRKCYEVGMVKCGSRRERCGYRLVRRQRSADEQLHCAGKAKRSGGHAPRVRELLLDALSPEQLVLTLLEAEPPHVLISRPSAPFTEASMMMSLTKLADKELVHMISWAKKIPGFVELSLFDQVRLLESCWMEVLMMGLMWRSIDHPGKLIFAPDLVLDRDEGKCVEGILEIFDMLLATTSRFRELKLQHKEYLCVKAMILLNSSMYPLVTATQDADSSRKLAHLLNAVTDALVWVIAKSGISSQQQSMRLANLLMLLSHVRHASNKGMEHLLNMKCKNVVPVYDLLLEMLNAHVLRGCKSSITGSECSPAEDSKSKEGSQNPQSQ
zebrafish Thyroid Hormone Receptor beta (TRb), thrb (gene 30607), sequence (Q9PVE4 whole entry, looked up, the tested form may be a part): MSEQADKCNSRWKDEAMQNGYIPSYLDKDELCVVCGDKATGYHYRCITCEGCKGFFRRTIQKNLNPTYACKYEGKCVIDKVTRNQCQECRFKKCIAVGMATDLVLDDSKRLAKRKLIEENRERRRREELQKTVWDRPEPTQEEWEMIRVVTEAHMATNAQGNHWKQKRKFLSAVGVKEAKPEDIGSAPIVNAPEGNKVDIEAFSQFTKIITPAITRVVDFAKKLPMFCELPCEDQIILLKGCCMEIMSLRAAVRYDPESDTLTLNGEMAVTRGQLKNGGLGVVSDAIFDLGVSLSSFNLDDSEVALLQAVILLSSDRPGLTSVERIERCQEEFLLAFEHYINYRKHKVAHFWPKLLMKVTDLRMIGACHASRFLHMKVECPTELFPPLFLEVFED

On to `CC[C@H](c1ccc(O)cc1)[C@@H](CC)c1ccc(O)cc1`, for which the compound was classed as inactive in experiment [1], in [2] and in [3]. The concentration at half-maximal activity (AC50) was 0.0546 nM (active) in experiment [4]; 0.147 nM (active) in [5]; 0.000411 µM (active) in experiment [6]; 0.0247 nM (active) in [7]; 0.124 nM (active) in experiment [8].
Turning to `CCC(=C(c1ccc(O)cc1)c1ccc(OCCN(C)C)cc1)c1ccccc1`, the compound was classed as inactive in experiment [3], in experiment [5], in experiment [9] and in experiment [6].
Consider `O=C(O)Cc1cc(I)c(Oc2cc(I)c(O)c(I)c2)c(I)c1`, for which the outcome in experiment [3], in [4], in [9], in [10], in experiment [6] and in experiment [8] was inactive.
In the case of `c1ccc2c(c1)ccc1ccccc12`, the result in [3], in experiment [4], in experiment [9], in [7] and in experiment [8] was inactive.
For `Cc1oc(-c2ccccc2)nc1CCOc1ccc(C[C@H](Nc2ccccc2C(=O)c2ccccc2)C(=O)O)cc1`, the compound was classed as inactive in [1], in experiment [2], in experiment [3], in [4] and in experiment [5].
As for `C#C[C@]1(O)CC[C@H]2[C@@H]3CCC4=CC(=O)CC[C@@H]4[C@H]3CC[C@@]21C`, the AC50 in [4] was 122 nM (active); in experiment [5], 2430 nM (active); in experiment [10], 180 µM (active); in experiment [6] it was 1.65 µM (active); in [7], 76.6 nM (active); in [8] it was 83.4 nM (active).
Turning to `O=c1c(-c2ccc(O)cc2)coc2cc(O)ccc12`, the result in experiment [3] and in experiment [10] was inactive. For the same compound, the concentration at half-maximal activity (AC50) in experiment [4] was 994 nM (active) and 448 nM (active); in [10], 2.32 µM (active); in [6], 6.22 µM (active) and 2.67 µM (active); in experiment [7], 1.49 µM (active) and 369 nM (active); in experiment [8] it was 385 nM (active) and 164 nM (active).
As for `CCC(C)(C)C1CCC(O)CC1` (configuration not stated), the compound was classed as inactive in [1], in [3], in [4], in experiment [9], in [6] and in experiment [7]. For the same compound, in experiment [8], the compound was called inactive.
Consider `CCCOC(=O)c1ccc(O)cc1`, for which the outcome in experiment [3], in experiment [9], in experiment [10] and in [6] was inactive. Further, the half-maximal activity concentration (AC50) is 72.9 µM (active) and 726 nM (active) in experiment [4]; 31.9 µM (active) and 2.52 µM (active) in [5]; 11.1 µM (active) in experiment [6]; 27.8 µM (active) and 9.35 µM (active) in experiment [7]; 51 µM (active) and 3.49 µM (active) in [8].
Consider `Oc1cc2ccccc2c2ccccc12`, for which the call in experiment [4], in [5], in experiment [9], in [6] and in experiment [8] was inactive.

The values above are taken from PubChem BioAssay (EPA / NIEHS).
